Screening results deposited in PubChem BioAssay by National Center for Advancing Translational Sciences (NCATS).
SMN2 splice up – SMN2 splice variant enhancement; HEK293 SMN2-luciferase splicing reporter, luminescence, 30-36 h; AID 1458; 210,000 compounds, 2.8% hits; Potency, µM (top dose mostly 46.1 µM), for the others: at the highest dose activity change, positive = activation, usual class: activators; note: % of control where 0% means no effect; nearly all actives have a fitted effect of over 55% in size
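HEK293 cells carry an SMN2 […]–luciferase reporter in which exon 7 inclusion puts luciferase in frame. Cells were plated 10-12 h before compound addition, then incubated 30-36 h at 37C. ONE-Glo luminescence was read; sodium butyrate at 4.5 mM final served as control.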
KinaseGlo FLuc – counter-screen: inhibitors of Kinase-Glo firefly luciferase; Kinase-Glo luciferase, ATP luminescence, 8 min; Potency, µM (top dose mostly 38.3 µM), for the others: top-dose activity change, negative = inhibition, actives largely listed as inhibitors; 200,000 compounds, 0.28% hits; AID 1379; note: % is set by controls: 0 for no effect and ±100 for the full control effect; nearly all actives have a fitted effect of over 60% in size
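Compound is pinned into ATP-containing buffer (10 uM ATP, imidazole pH 7.2, 7 mM MgCl2). Kinase-Glo luciferase reagent is then added. Light output is recorded following an 8-min room-temperature incubation.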
NPC1 promoter act – NPC1 promoter activation | Huh7 NPC1 promoter luciferase reporter, 24 h | Potency, µM (series often up to 9.22 µM), inactives show at the highest dose activation, hits mostly activators | 320,000 compounds, 2.4% hits | AID 485313; note: % of control where 0% means no effect; nearly all actives have a fitted effect of over 60% in size
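Stable NPC1-promoter luciferase Huh7 line; cpd (DMSO) 24 h, 37 °C, 5% CO2; Amplite luciferase reagent 10 min RT; luminescence readout. qHTS format.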
ELG1 genotox – induces genotoxicity in HEK293T cells with luciferase-tagged ELG1. HEK293T ELG1-luciferase reporter, luminescence, 16 h. Potency, µM (highest dose often 46 µM), for the others: at the top dose activity change, positive = activation, actives largely listed as activators. 330,000 compounds, 1.3% hits. AID 504466; note: % of control where 0% means no effect; nearly all actives have a fitted effect of over 60% in size
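16 hr compound incubation (37 °C, 5% CO2) of HEK293T cells carrying luciferase-tagged ELG1; luciferase then measured by ONE-Glo luminescence after 30 min at RT.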
FLuc counter – firefly luciferase modulation, counter-screen for miR-21 project. P08659. Potency, µM (titrated, usually from 57.5 µM), inactives show at the highest dose activity change, negative = inhibition, most hits filed as inhibitors. 360,000 compounds, 6.9% hits. purified FLuc, Km substrates, luminescence inhibition;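 note: plate controls were vehicle for no effect and reference inhibitor for full effect; nearly all actives have a fitted effect of over 55% in size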
Target sequence (P08659 whole entry, looked up): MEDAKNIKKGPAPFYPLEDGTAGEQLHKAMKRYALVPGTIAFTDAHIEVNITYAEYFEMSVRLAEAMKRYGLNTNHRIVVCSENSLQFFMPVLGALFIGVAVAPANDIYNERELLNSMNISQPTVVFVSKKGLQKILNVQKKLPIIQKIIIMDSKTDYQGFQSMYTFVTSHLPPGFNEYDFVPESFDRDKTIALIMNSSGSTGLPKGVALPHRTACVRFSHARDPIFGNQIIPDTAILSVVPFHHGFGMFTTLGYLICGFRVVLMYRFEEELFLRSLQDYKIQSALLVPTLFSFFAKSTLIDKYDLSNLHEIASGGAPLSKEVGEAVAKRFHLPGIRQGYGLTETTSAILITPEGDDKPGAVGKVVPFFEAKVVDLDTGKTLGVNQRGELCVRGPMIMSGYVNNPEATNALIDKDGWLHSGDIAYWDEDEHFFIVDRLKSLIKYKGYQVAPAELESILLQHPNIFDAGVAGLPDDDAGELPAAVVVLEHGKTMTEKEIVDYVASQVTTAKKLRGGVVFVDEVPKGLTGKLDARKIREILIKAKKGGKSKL
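Biochemical qHTS of compounds, final roughly 60 µM downward over six points, against 10 nM purified firefly luciferase using Km concentrations of substrates (10 uM D-luciferin, 10 uM ATP) in Tris acetate pH 7.5 buffer; luminescence output.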
Rab9 promoter act – Rab9 promoter activation; Huh7 Rab9 promoter-luciferase reporter, luminescence, 24 h; Potency, µM (highest dose often 9.22 µM), without a hit: at the top dose activation, negative = inhibition, hits mostly activators; 320,000 compounds, 2.8% hits; note: % of control where 0% means no effect; nearly all actives have a fitted effect of over 60% in size
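Stable Rab9-luc Huh7, 1500 cells/well, 2 h settle; cmpd in DMSO, 24 h, 37 °C/5% CO2; luciferase reagent 10 min RT; luminescence.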
An asterisk follows results filed as active; [ ] = another dose, or the depositor's remark. Rows were chosen to be rich in hits. Some 7.3% of all compounds tested hit in one or more screens of this group. Calls come from the whole dose curve; as a rule, active = well fitted curve in the direction sought with a large enough effect; inconclusive = small, poorly fitted or top-dose-only effect, or another doubt; inactive = no such curve, though single readings can be large; an effect the other way counts as inactive or inconclusive. Potency is the fitted concentration of half-maximal effect.

Screening CCCCCOc1ccccc1CN1C(=O)C(=O)c2cc(C)ccc21 returned SMN2 splice up 2.8% and FLuc counter -17.3%.
`Cc1sc2ncnc(NCC(O)c3ccccc3)c2c1C` (configuration not stated) gave NPC1 promoter act -0.6%, ELG1 genotox -9.3%, FLuc counter 19µM* and Rab9 promoter act -10.2%.
For c1ccc(SCc2nc(-c3ccncc3)no2)cc1 the results were SMN2 splice up 11.2µM*, KinaseGlo FLuc -2.8%, NPC1 promoter act 3.98µM*, ELG1 genotox 14.6µM*, FLuc counter 16.9µM* and Rab9 promoter act inconclusive.
Screening Cc1cccc2sc(N)nc12 returned SMN2 splice up -1.4%.
`O=C1c2ccccc2C(=O)N1CC(O)COc1ccccc1Cl` (configuration not stated) gave NPC1 promoter act 17.7%, ELG1 genotox 4.8%, FLuc counter 10.7µM* and Rab9 promoter act inconclusive.
For COc1ccc(C(=O)c2oc3nc(C)cc(C)c3c2N)cc1 the results were SMN2 splice up -8.7%, KinaseGlo FLuc -8.3%, NPC1 promoter act 0.0%, ELG1 genotox 0.5%, FLuc counter 12µM* and Rab9 promoter act 17.6%.
`COc1ccc(S(=O)(=O)c2cn(C)c3cc(N4CCCCCC4)c(F)cc3c2=O)cc1` gave FLuc counter 6.7%.
`Cc1cc(NS(=O)(=O)c2ccc(NC(=O)/C=C/c3ccccc3Cl)cc2)no1` gave NPC1 promoter act -4.8%, ELG1 genotox 10.0%, FLuc counter 8.49µM* and Rab9 promoter act 1.6%.
For COc1cccc(NC(=O)Cn2c(=O)n(-c3ccc(C)cc3)c(=O)c3ccccc32)c1 the results were SMN2 splice up -2.7% and FLuc counter -6.5%.
COC(=O)CC1c2ccccc2C=C(C2CC2)N1C(=O)OC (configuration not stated) was read as SMN2 splice up -3.4% and KinaseGlo FLuc 0.6%.
O=c1oc(/C=C/c2ccco2)nc2sc3c(c12)CCC3 was read as SMN2 splice up 15.0%, KinaseGlo FLuc -4.0%, NPC1 promoter act 17.8%, ELG1 genotox 0.3%, FLuc counter 0.953µM* and Rab9 promoter act 16.3%.
Screening CCc1ccc2nc(NC(=O)c3cc(C)on3)sc2c1 returned SMN2 splice up inconclusive, KinaseGlo FLuc -9.0%, NPC1 promoter act -4.7%, ELG1 genotox 13.6%, FLuc counter 6.01µM* and Rab9 promoter act inconclusive.
`COc1ccc(CCNC(=O)CSc2nnc(-c3ccccc3)c3ccccc23)cc1OC` gave SMN2 splice up 2.2%, KinaseGlo FLuc -3.1%, NPC1 promoter act -3.4%, ELG1 genotox -2.5%, FLuc counter 3.1% and Rab9 promoter act -5.9%.
O=C(CN1CCOCC1)Nc1nc2ccc(F)cc2s1 was read as SMN2 splice up 3.5%, KinaseGlo FLuc 2.5%, NPC1 promoter act 18.3%, ELG1 genotox inconclusive, FLuc counter -19.3% and Rab9 promoter act 17.8%.
O=C(NCCS(=O)(=O)NCCc1ccccc1)c1ccc2c(c1)OCO2 was read as NPC1 promoter act 4.47µM*, ELG1 genotox 2.06µM*, FLuc counter 12µM* and Rab9 promoter act 3.16µM*.
Screening Brc1ccc(Nc2nc(-c3cccnc3)cs2)cc1 returned SMN2 splice up 14.1µM*, KinaseGlo FLuc -3.0%, NPC1 promoter act -0.4%, ELG1 genotox inconclusive, FLuc counter inconclusive and Rab9 promoter act 29.1%.
Screening Cc1ccc(OCC(=O)NCC(c2ccc(Cl)cc2)N2CCCCC2)cc1 (configuration not stated) returned FLuc counter -9.5%.
Screening Cn1/c(=N/N=C/c2ccccn2)sc2ccccc21 returned SMN2 splice up 15.8µM*, KinaseGlo FLuc -1.9%, NPC1 promoter act 2.24µM*, ELG1 genotox inconclusive, FLuc counter 3.79µM* and Rab9 promoter act 1.12µM*.
`Cc1ccc2nc(C3CCN(C(=O)NCc4ccccc4)CC3)[nH]c2c1` gave SMN2 splice up 1.8%, KinaseGlo FLuc -7.9%, NPC1 promoter act 11.3%, ELG1 genotox 5.8%, FLuc counter 16.9µM* and Rab9 promoter act -6.8%.
Screening Cc1ccc(-n2nc(-c3ccc(F)cc3)c3cnc4cc5c(cc4c32)OCO5)cc1C returned SMN2 splice up -19.3% and FLuc counter -3.3%.
